According to the supplement of paper PMC13380429:

How the values were obtained:
[1] = tested on: Vero E6 infected with SARS-CoV-2; test: morphology score (similarity to uninfected cells); higher = more like uninfected cells; details: 24 h
[2] = tested on: Vero E6 infected with SARS-CoV-2; test: SARS-CoV-2 infection rate relative to infected DMSO; higher = more infection, active = 60 or less; details: 24 h

SMILES | morphology score [1] | SARS-CoV-2 infection rate [2]
CC(C)N(C[C@H]1O[C@@H](n2cnc3c(N)ncnc32)[C@H](O)[C@@H]1O)[C@H]1C[C@@H](CCc2nc3cc(C(C)(C)C)ccc3[nH]2)C1 (10 µM) | 0.122 | 110% (inactive)
CCC[C@H](N[C@H]1CCc2cc(F)cc(F)c2C1)C(=O)Nc1cn(C(C)(C)CNCC(C)(C)C)cn1 (10 µM) | 0.0166 | 102% (inactive)
c1ccc([C@@H]2C[C@H]2NC2CCNCC2)cc1 (10 µM) | -0.09 | 114% (inactive)
CC(=O)NS(=O)(=O)c1ccc(NC(=O)c2ccccc2C(=O)O)cc1 [phthalylsulfacetamide] (10 µM) | 0.21 | 99.5% (inactive)
Nc1nc(=O)n([C@H]2C[C@H](O)[C@@H](CO)O2)cc1F [fdcyd] (10 µM) | -0.201 | 97.5% (inactive)
Clc1ccc(C(Cn2ccnc2)OCc2c(Cl)cccc2Cl)c(Cl)c1 (configuration not stated) [isoconazole] (10 µM) | 0.222 | 104% (inactive)
CCCCC(CC)CCC(CC(C)C)OS(=O)(=O)O (configuration not stated) [sodium-tetradecyl-sulfate] (10 µM) | 0.0389 | 102% (inactive)
O=C(c1cccc(Br)c1)N1CCC(N2CCCC2)CC1 (10 µM) | -0.00696 | 106% (inactive)
CC(=O)NS(=O)(=O)c1ccc(N)cc1 [sulfacetamide] (10 µM) | 0.147 | 100% (inactive)
CCCC(CCC)C(=O)NCC(N)=O [valrocemide] (10 µM) | 0.062 | 108% (inactive)
C1COC(NC(C2CC2)C2CC2)=N1 [rilmenidine] (10 µM) | -0.0313 | 99.5% (inactive)
